# In the supplement of paper PMC6522484:
# ± gives the standard deviation of the averaged measurements.
# Assays:
# DLD1 [1] = test: cell viability (CellTiter-Glo) relative to plate median (fraction of plate median); higher = more viable cells; details: 5 µM; treatment time 24 h; reporter: 7TFP
# Procedure, shortened: (§1)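 Values are well luminescence normalised to the plate median, from either a firefly luciferase or a CellTiterGlo readout on parallel plates. The cells, colorectal cancer lines stably transduced with lentiviral 7TFP or TCF4/Wnt firefly luciferase reporters, were treated with library compounds at a final 5 µM for 24 h. The mean of two independent replicates is listed.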
# HCT116 = test: as above; details: 5 µM; treatment time 24 h; reporter: TCF4/Wnt
# Procedure, shortened: as §1
# SW480 [2] = test: as above; details: 5 µM; treatment time 24 h; reporter: 7TFP
# Procedure, shortened: as §1
# DLD1 [3] = test: TCF/Wnt firefly luciferase reporter signal relative to plate median (fraction of plate median); higher = higher Wnt reporter signal; details: 5 µM; treatment time 24 h; reporter: 7TFP
# Procedure, shortened: as §1
# SW480 [4] = test: as above; details: 5 µM; treatment time 24 h; reporter: 7TFP
# Procedure, shortened: as §1
Structure (SMILES),cell viability (DLD1 [1]),cell viability (HCT116),cell viability (SW480 [2]),TCF/Wnt firefly luciferase reporter signal (DLD1 [3]),TCF/Wnt firefly luciferase reporter signal (SW480 [4])
O=[N+]([O-])c1cccc2cn[nH]c12,1.015 ± 0.0071,0.987 ± 0.076,0.962 ± 0.047,1.1 ± 0.042,1.14 ± 0.021
COc1cc(C)c(C(=O)Oc2cc(C)c(C(=O)O)c(O)c2C)c(O)c1C=O,1.06 ± 0.014,0.9725 ± 0.0021,1.03 ± 0.014,1.06 ± 0.078,1.12 ± 0.085
CN(C/C=C/C#CC(C)(C)C)Cc1cccc2ccccc12,1.04 ± 0.18,1.04 ± 0.014,1.03 ± 0.035,1.21 ± 0.042,1.07 ± 0.2
CC(=O)Oc1ccc2c(c1OC(C)=O)OCC1(O)Cc3c(cc(OC(C)=O)c(OC(C)=O)c3OC(C)=O)C21 (stereo not given),0.96 ± 0.017,1.02 ± 0.074,0.959 ± 0.059,0.939 ± 0.05,0.9105 ± 0.0064
O=C1OC(c2ccc(O)cc2)(c2ccc(O)cc2)c2ccccc21,1.01 ± 0.12,1.03 ± 0.12,1.025 ± 0.0071,0.981 ± 0.069,1.04 ± 0.057
COC(=O)C[C@H]1C(C)(C)[C@@H](OC(C)=O)[C@@H]2CC3C4CC(=O)O[C@@H](c5ccoc5)[C@]4(C)CCC3[C@@]1(C)C2=O (stereo not given in full),1.05 ± 0.042,0.946 ± 0.011,1.015 ± 0.0071,0.966 ± 0.1,1.005 ± 0.0071
COC(=O)C1=CO[C@@H](O[C@@H]2O[C@H](CO)[C@@H](O)[C@H](O)[C@H]2O)[C@H]2[C@@H]1C(=O)C[C@@H]2C,1.03 ± 0.067,0.992 ± 0.083,0.982 ± 0.026,1.08 ± 0.064,1.06 ± 0.021
CCCc1ncc(C[n+]2ccccc2C)c(N)n1,0.995 ± 0.05,0.935 ± 0.059,0.972 ± 0.0028,0.956 ± 0.057,0.987 ± 0.011
CC(=O)NCCc1ccc(O)cc1 [N-(p-Hydroxyphenyl)ethylacetamide],1.02 ± 0.04,1.09 ± 0.057,1.06 ± 0.021,0.99 ± 0.099,1.14 ± 0.021
O=C(O)c1cc(O)c(=O)c2c(O)c(O)ccc2c1,1.02 ± 0.028,1.04 ± 0.12,1.01 ± 0.035,1.05 ± 0.035,1.02 ± 0.021
CC1(C)CC[C@]2(C(=O)O)CC[C@]3(C)C(=CC[C@@H]4[C@@]5(C)CC[C@H](O)[C@@](C)(CO)[C@@H]5CC[C@]43C)[C@@H]2C1,0.995 ± 0.16,1.025 ± 0.0071,1.01 ± 0.04,0.99 ± 0.042,0.975 ± 0.078
Nc1nnc(-c2cccc(Cl)c2Cl)c(N)n1,1.05 ± 0.05,1.04 ± 0.069,0.975 ± 0.05,0.923 ± 0.018,0.985 ± 0.036
C=C1C(=O)O[C@H]2C[C@@H]1C(OC(C)=O)C/C(C)=C/CC/C(C)=C/CC[C@@]2(C)O (stereo not given in full),0.888 ± 0.067,0.999 ± 0.058,1.06 ± 0.014,0.885 ± 0.13,0.892 ± 0.0092
CNc1ccccc1C(=O)N1CCc2c([nH]c3ccccc23)C1=O,1.03 ± 0.043,0.996 ± 0.1,0.994 ± 0.0085,1.14,1.09 ± 0.14
CC(C(=O)O)c1ccc(N2Cc3ccccc3C2=O)cc1 (stereo not given),0.986 ± 0.035,1.06 ± 0.035,0.992 ± 0.054,0.99 ± 0.14,1.05 ± 0.064
